Test results: ChEMBL document CHEMBL3988442, “University of Dundee, Small-Polar-MMV Screening Library” (2021)
About 13,000 (27%) of roughly 48,000 compounds showed an effect of 50% or more. The list shows a part of the results.

Test system: Wolbachia pipientis
Assay: Anti-Wolbachia Cell-Based Screen
Format: functional
Parameters: scale not given: in the data most compounds retested in dose-response had high values
Details: 5 µM

SMILES | Percent Effect
O=C(c1ccccc1)N1CC[C@H]2C[C@@H](c3nnc(C4CC4)o3)O[C@@H]2C1 | 70.82%
Cc1cc(C(=O)NCc2cccs2)c2c(C3CCCN3)noc2n1 (stereo unspecified) | 99.02%
COc1ccc(CNC(Cc2ccsc2)c2ccc(C)cn2)cc1OC.Cl (stereo unspecified) | 112.1%
O=C1CN(CC2CC2)Cc2nc(NCCc3ccccn3)sc21 | 91.68%
CCc1[nH]c2c(CNc3cncc(C(=O)N(C)C)n3)cc(F)cc2c1C | -5.745%
CCc1nc(CN2CCCC(N(C)CCn3cncn3)C2)no1 (stereo unspecified) | 8.167%
O=C(C[C@@H]1COC[C@H]2CN(C3CCCC3)C[C@@H]12)N1CCCCO1.O=C(O)C(F)(F)F | 2.72%
CC(=O)N1CCO[C@@H]2CN(S(=O)(=O)c3ccc(C)cc3)CC[C@@H]2C1 | 106.7%
Cc1nn(C)c(C)c1C1CCCN1Cc1cccc(C(N)=O)c1 (stereo unspecified) | 1.349%
O=C(NC[C@H]1OC[C@@H](NC2CCOCC2)[C@@H]1O)C1CCCC1 | -16.92%
COc1ccc2c(c1)CCCN2C(=O)CN1CCOC(CN(C)C)C1 (stereo unspecified) | 3.019%
CC(C)O[C@H]1CN(C(=O)CCN2CCCCO2)C[C@@H]1O | -9.995%
CC(C1CCN(Cc2ccc(N(C)C)nc2)CC1)N1CCOCC1 (stereo unspecified) | 11.4%
CNC(=O)N1CCC2(COCc3c(C)nc(NCc4ccco4)nc32)C1 (stereo unspecified) | -16.5%
Cc1cc(C)n(-c2ccc(N3CCCSCC3)nc2)n1 | 0.3589%
Cc1ccc(C(=O)N2CCC(=O)N(CC3CC3)C(C(C)C)C2)c(=O)[nH]1 (stereo unspecified) | 0.658%
O=S(=O)(C1CC1)N1CCO[C@H]2[C@H](OCC3CCCC3)CC[C@@H]21 | -8.752%
O=C(O)c1cc(-c2cn[nH]c2)cc(S(=O)(=O)N2CCSCC2)c1 | -7.646%
Cn1cc(C(=O)Nc2cccc(CCN3CCCC3)c2)ccc1=O | -2.076%
CCSCC(C)NCc1ccccc1-n1ccnc1 (stereo unspecified) | 26.03%
CC(=O)Nc1cc(-c2cccc(F)c2F)n[nH]1 | 88.91%
COC[C@]1(O)CCN(C(=O)c2ccc(CN(C)C)o2)CC1(C)C | -8.345%
Cc1nnc(CN2CCC(Oc3ccc(F)cc3)CC2)o1 | -12.54%
O=C(O)C(F)(F)F.c1coc(CN2CC[C@H]3O[C@@H](COCC4CC4)CC[C@H]32)c1 | 103.1%
Cc1cc(C)n(-c2nc(C(=O)NCCS(=O)(=O)N3CCCCC3)cs2)n1 | 95.89%
CC1CCCN(C(=O)CCc2cccnc2)C1 (stereo unspecified) | -4.583%

SMILES | Percent Effect
CCn1cc(CNc2ccc(F)c(N3CCCS3(=O)=O)c2)cn1 | -13%
OCc1ccc(CN2CCC(n3cc(-c4ccc(F)cc4)nn3)CC2)o1 | -0.1205%
CN1CC(NC(=O)Cc2csc(C(C)(C)C)n2)CCC1=O (stereo unspecified) | -3.161%
COCC(=O)N[C@H]1C[C@H]2C(=O)NC[C@@H](CCC(=O)NC3CC3)N2C1 | -1.651%
CCCn1cnnc1CNC(=O)CC1C(=O)NCCN1C(C)C (stereo unspecified) | -4.75%
CCc1ccc(O)c(C(=O)N2CCN(CC(=O)N(CC)CC)CC2)c1 | 11.73%
O=c1c2cccnc2cnn1CC(O)c1ccc(Br)cc1 (stereo unspecified) | -15.17%
Nc1cc2c(nn1)CCN(C(=O)c1csc(-c3cccs3)n1)C2 | -8.113%
COC(=O)Cn1c(=O)nc2n1C(=O)N(c1ccccc1)C2 | -2.891%
Cc1ncc(CNC(=O)c2oc3ccccc3c2CN(C)C)s1 | -2.973%
Cc1nn(C)c(C)c1NC(=O)CNc1cccc(CC(F)(F)F)c1 | -3.048%
Cc1cccc(CN2C[C@H]3CCC[C@@]3(COCc3csc(C)n3)C2)n1.O=C(O)C(F)(F)F.O=C(O)C(F)(F)F | -5.241%
CCN(CC)Cc1cc(=O)n2c(n1)CN(S(=O)(=O)C1CC1)CCC2.O=C(O)C(F)(F)F | 115.6%
Cc1nnc(CN(C)CC(=O)N2CCCC(C(F)(F)F)C2)n1C (stereo unspecified) | -17.87%
CC(=O)N(C)c1nc(CN2CCN(Cc3nccn3C)CC2)cs1 | -41.34%
O[C@H]1CN(CCCOc2ccccc2F)CC[C@@]12CCCO2 | 134.4%
CC(=O)N1C[C@H](c2cc(O)nc(C)n2)[C@@H](c2ccccc2F)C1 | 117%
CC(C)COC(C)C(=O)NCc1ccc(N(C)C)cc1 (stereo unspecified) | -1.344%
CCn1cc(CNC2CC(=O)N(CCc3cccc(Cl)c3)C2)cn1 (stereo unspecified) | -6.807%
O=C1OCCN1CCNc1ncc2c(n1)CCN2c1ccccc1 | 15.29%
CCN(C(=O)CN1CCCC1c1ccc(F)cc1)c1ccccc1C (stereo unspecified) | -2.599%
CC(C)(C)C(=O)CN1CCc2ccccc2NCCC1=O | 91.03%
CN1CCN(CC2CC2)C(=O)c2cnc(N3CCCCC3)nc21 | 8.561%
O=C(O)C(F)(F)F.O=c1cccnn1CC1CN(CC2CCCC2)Cc2nccn2C1 (stereo unspecified) | 100.1%
CN(C)C(=O)Cc1nc(CN2CCn3c(nnc3C3CC3)C2)cs1 | 2.901%
